In PMC5540273 (PLoS ONE, 2017):

What was measured:
Settings in all cases: concentration: 1 μM,replicates: in singlicate; n = 1
LCK = tested on: LCK
LIMK1 = tested on: LIMK1
LIMK2 = tested on: LIMK2
LKB1 = tested on: T1, LKB1
T1 construct: gene STK11

LOK = tested on: T2, LOK
T2 construct: gene STK10

LRRK2 = tested on: LRRK2
LTK = tested on: LTK
LYN = tested on: LYN
LZK = tested on: T3, LZK
T3 construct: gene MAP3K13

MAK = tested on: MAK
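Note: KINOMEscan kinase panel screen.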

| SMILES | %Inh (LCK) [%] | %Inh (LIMK1) [%] | %Inh (LIMK2) [%] | %Inh (LKB1) [%] | %Inh (LOK) [%] | %Inh (LRRK2) [%] | %Inh (LTK) [%] | %Inh (LYN) [%] | %Inh (LZK) [%] | %Inh (MAK) [%] |
| --- | --- | --- | --- | --- | --- | --- | --- | --- | --- | --- |
| C[C@@H]1CCN(C(=O)N2CCCC2)C[C@@H]1N(C)c1ncnc2[nH]ccc12 | 41 | 0 | 0 | 0 | 0 | 0 | 100 | 0 | 22 | 14 |
| OCCn1cc(-c2cnc3nnn(Cc4ccc5ncccc5c4)c3n2)cn1 | 0 | 0 | 0 | 3 | 18 | 0 | 8 | 0 | 0 | 0 |
| CN1CCN(CCCNc2nccc(-c3c(-c4ccc(F)cc4)nn4cc(C(N)=O)ccc34)n2)CC1 [GW622475] | 51 | 0 | 9 | 0 | 0 | 2 | 39 | 0 | 0 | 50 |
| O=C(Nc1n[nH]c2cc(-c3ccco3)ccc12)C1CC1 [SB-737447] | 3 | 0 | 0 | 0 | 3 | 0 | 0 | 0 | 0 | 4 |
| Nc1nccc(-c2ccc3c(N)n[nH]c3c2)n1 [GSK1034945] | 0 | 0 | 12 | 4 | 0 | 0 | 8 | 0 | 0 | 81 |
| O=C(Nc1ccccc1)c1cccc(Oc2ccc3nccn3n2)c1 | 13 | 12 | 23 | 0 | 7 | 0 | 20 | 4 | 0 | 32 |
| CNC(=O)c1ccccc1Nc1nc(Nc2cccc(CS(C)(=O)=O)c2)ncc1C.O=CO [GSK1520489] | 99.8 | 47 | 0 | 0 | 99.8 | 90 | 89 | 95.1 | 97.3 | 0 |
| CSc1nccc(-c2c(-c3ccc(F)cc3)ncn2CCCN2CCOCC2)n1.Cl [SB-217146] | 0 | 3 | 0 | 0 | 8 | 0 | 4 | 0 | 0 | 0 |
| NC(=O)Nc1sc(-c2ccc(F)cc2)cc1C(N)=O [GW789449] | 32 | 3 | 24 | 0 | 22 | 0 | 35 | 0 | 0 | 0 |
| Cn1cc(-c2cccc3c(N)c(C(N)=O)nnc23)cn1 | 5 | 2 | 7 | 0 | 15 | 57 | 29 | 12 | 0 | 0 |
| Cc1cccc2c(-c3ccncc3)c(-c3ccc(F)cc3)nn12.Cl [GW461487] | 19 | 0 | 4 | 4 | 0 | 26 | 100 | 0 | 5 | 26 |
| Cn1ccc2ncnc(Oc3ccc(NC(=O)Nc4cc(C(C)(C)C)on4)c(Cl)c3)c21 | 98.2 | 13 | 17 | 0 | 99.9 | 3 | 39 | 95.4 | 0 | 0 |
| Cc1ccc(C(=O)Nc2ccc(Oc3ccc4nc(NC(=O)C5CC5)cn4c3)c(F)c2)c(=O)n1-c1ccccc1 | 99.2 | 42 | 21 | 34 | 99.9 | 0 | 38 | 57 | 0 | 0 |
| Cc1ccc2c(-c3ccnc(Nc4ccc(C(F)(F)F)cc4)n3)cnn2n1 [GW819776] | 10 | 2 | 0 | 24 | 16 | 0 | 28 | 1 | 0 | 20 |
| C[C@@H]1CNc2c(sc3ccc4nc(-c5ccncc5)ccc4c23)C(=O)N1 | 13 | 0 | 0 | 0 | 14 | 100 | 65 | 6 | 0 | 0 |
| Cl.c1ccc(Oc2ccc(Nc3ccnc4cc(-c5ccc(CN6CCNCC6)o5)ccc34)cc2)nc1 [GW567142] | 82 | 0 | 0 | 0 | 54 | 4 | 0 | 4 | 7 | 21 |
| CN1CCN(CCNc2nc3cc(Oc4ccc(NC(=O)Nc5cc(C(F)(F)F)ccc5F)cc4)ccc3[nH]2)CC1.Cl.Cl [GW768504] | 22 | 0 | 2 | 38 | 95.2 | 0 | 19 | 12 | 0 | 13 |
| Cc1cccc(-c2nc(Nc3ccncc3)c3sccc3n2)n1 [GW869641] | 20 | 11 | 5 | 0 | 79 | 0 | 35 | 18 | 4 | 0 |
| Cl.Nc1n[nH]c2cc(-c3ccccn3)ccc12 [GSK2189892] | 12 | 0 | 0 | 12 | 0 | 0 | 0 | 0 | 0 | 29 |
| O=C(Nc1cccc(C(F)(F)F)c1)c1cccc(Oc2ccc3nccn3n2)c1 | 63 | 0 | 8 | 0 | 24 | 0 | 45 | 37 | 20 | 0 |
| Cc1nnc(-c2ccc3occ(-c4ccc(S(C)=O)cc4)c3n2)o1 (stereo not drawn) | 0 | 0 | 0 | 3 | 0 | 0 | 0 | 0 | 0 | 0 |
